Source: paper PMC12820563, “FoxP3 forms a head-to-head dimer in vivo and stabilizes its multimerization on adjacent microsatellites”
Whole data set: some 16,000 sequences, median “rpm ratio (pull-down/input)” near 0.5, cut for the highest 2% near 5.5. The list comes from a sample in which the highest values are over-represented; it also holds similar and randomly drawn sequences.

These sequences were tested against T1, MBP-FoxP3dN (Mus musculus, UniProt Q99JB6 188-423) (assay: PD-seq (MBP pull-down with sequencing); 20 mM Tris-HCl pH 7.5, 100 mM NaCl, 1.5 mM MgCl2, 0.4 uM protein, 0.1 uM dsDNA library, 30 min, room temperature, amylose pull-down; high values mean tight binding). Details: protein: recombinant; tags: His6-MBP; chain copies: 2; dsDNA, one strand shown.
T1 sequence: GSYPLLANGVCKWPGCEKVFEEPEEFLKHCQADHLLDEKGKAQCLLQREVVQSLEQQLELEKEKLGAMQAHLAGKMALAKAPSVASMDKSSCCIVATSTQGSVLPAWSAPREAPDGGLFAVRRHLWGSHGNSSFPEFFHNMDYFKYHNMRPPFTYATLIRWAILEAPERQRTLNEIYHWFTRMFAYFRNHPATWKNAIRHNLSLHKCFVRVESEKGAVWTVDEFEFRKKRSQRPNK
Procedure, shortened: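 A degenerate double-stranded DNA library, filled in with Klenow, was added at 0.1 µM to 0.4 µM His6-MBP-tagged mouse FoxP3 or FoxP1 fragment lacking the N-terminus, expressed in E. coli. Incubation lasted 30 min at room temperature in Tris pH 7.5 buffer with NaCl and MgCl2, after which complexes were collected on amylose resin, washed three times, digested with proteinase K to free the DNA, barcoded by PCR and sequenced by Illumina. Binding is the pooled-replicate reads-per-million enrichment of pull-down over input.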

Q: How did the binding signal turn out when “GATGATTGTTCTCCCAGCTGATGAATTTGCTGCTTCGAGTAAACAAATTTTCCTAATCTTTCTGTTCAAGCGCCATCTAC” was run?
A: 3.05 RPM ratio (pull-down/input)

Q: For “GATGATTGTTCTCCCAGCTGATGAATTGATGTGTTCGAGTAAACAAATTTTCCTAATCTTTCTGTTCAAGCGCCATCTAC”, which binding signal is on record?
A: 1.66 RPM ratio (pull-down/input)

Q: Which binding signal does the source give for “GATGATTGTTCTCCCAGCTGATGAATTTGCTATTTCGAGTAAACAAATTTTCCTAATCTTTCTGTTCAAGCGCCATCTAC” here?
A: 5.54 RPM ratio (pull-down/input)

Q: With “GATGATTGTTCTCCCAGCTGATGAATTTTGTGCCTCGAGTAAACAAATTTTCCTAATCTTTCTGTTCAAGCGCCATCTAC” as the sequence, how does the binding signal read?
A: 1.84 RPM ratio (pull-down/input)

Q: Which binding signal does the source give for “GATGATTGTTCTCCCAGCTGATGAATTGCATGTGTCGAGTAAACAAATTTTCCTAATCTTTCTGTTCAAGCGCCATCTAC” here?
A: 2.29 RPM ratio (pull-down/input)

Q: With “GATGATTGTTCTCCCAGCTGATGAATTGCTTTTGTCGAGTAAACAAATTTTCCTAATCTTTCTGTTCAAGCGCCATCTAC” as the sequence, how does the binding signal read?
A: 1.51 RPM ratio (pull-down/input)

Q: “GATGATTGTTCTCCCAGCTGATGAATTTACTTCTTCGAGTAAACAAATTTTCCTAATCTTTCTGTTCAAGCGCCATCTAC” was tested. Which binding signal did it give?
A: 0.632 RPM ratio (pull-down/input)

Q: For “GATGATTGTTCTCCCAGCTGATGAATTTATTGGTTCGAGTAAACAAATTTTCCTAATCTTTCTGTTCAAGCGCCATCTAC”, which binding signal is on record?
A: 5.89 RPM ratio (pull-down/input)

Q: How did the binding signal turn out when “GATGATTGTTCTCCCAGCTGATGAATTGATCATTTCGAGTAAACAAATTTTCCTAATCTTTCTGTTCAAGCGCCATCTAC” was run?
A: 0.757 RPM ratio (pull-down/input)

Q: How did the binding signal turn out when “GATGATTGTTCTCCCAGCTGATGAATTTCCACGATCGAGTAAACAAATTTTCCTAATCTTTCTGTTCAAGCGCCATCTAC” was run?
A: 0.211 RPM ratio (pull-down/input)

Q: Which binding signal does the source give for “GATGATTGTTCTCCCAGCTGATGAATTATGATAATCGAGTAAACAAATTTTCCTAATCTTTCTGTTCAAGCGCCATCTAC” here?
A: 0.653 RPM ratio (pull-down/input)

Q: For “GATGATTGTTCTCCCAGCTGATGAATTAGCATTTTCGAGTAAACAAATTTTCCTAATCTTTCTGTTCAAGCGCCATCTAC”, which binding signal is on record?
A: 4 RPM ratio (pull-down/input)

Q: Which binding signal does the source give for “GATGATTGTTCTCCCAGCTGATGAATTGTCTGTATCGAGTAAACAAATTTTCCTAATCTTTCTGTTCAAGCGCCATCTAC” here?
A: 0.624 RPM ratio (pull-down/input)

Q: “GATGATTGTTCTCCCAGCTGATGAATTTTGTGTGTCGAGTAAACAAATTTTCCTAATCTTTCTGTTCAAGCGCCATCTAC” was tested. Which binding signal did it give?
A: 5.59 RPM ratio (pull-down/input)

Q: “GATGATTGTTCTCCCAGCTGATGAATTGTTGTTGTCGAGTAAACAAATTTTCCTAATCTTTCTGTTCAAGCGCCATCTAC” was tested. Which binding signal did it give?
A: 7.65 RPM ratio (pull-down/input)

Q: How did the binding signal turn out when “GATGATTGTTCTCCCAGCTGATGAATTATGCAGCTCGAGTAAACAAATTTTCCTAATCTTTCTGTTCAAGCGCCATCTAC” was run?
A: 3.11 RPM ratio (pull-down/input)

Q: For “GATGATTGTTCTCCCAGCTGATGAATTGTATATATCGAGTAAACAAATTTTCCTAATCTTTCTGTTCAAGCGCCATCTAC”, which binding signal is on record?
A: 3.21 RPM ratio (pull-down/input)

Q: Which binding signal does the source give for “GATGATTGTTCTCCCAGCTGATGAATTGTGTGTGTCGAGTAAACAAATTTTCCTAATCTTTCTGTTCAAGCGCCATCTAC” here?
A: 5.21 RPM ratio (pull-down/input)

Q: “GATGATTGTTCTCCCAGCTGATGAATTTGCCATCTCGAGTAAACAAATTTTCCTAATCTTTCTGTTCAAGCGCCATCTAC” was tested. Which binding signal did it give?
A: 2.56 RPM ratio (pull-down/input)

Q: Which binding signal does the source give for “GATGATTGTTCTCCCAGCTGATGAATTTGTTGGGTCGAGTAAACAAATTTTCCTAATCTTTCTGTTCAAGCGCCATCTAC” here?
A: 7.61 RPM ratio (pull-down/input)

Q: For “GATGATTGTTCTCCCAGCTGATGAATTAGGCTGATCGAGTAAACAAATTTTCCTAATCTTTCTGTTCAAGCGCCATCTAC”, which binding signal is on record?
A: 0.537 RPM ratio (pull-down/input)

Q: For “GATGATTGTTCTCCCAGCTGATGAATTTGGTTATTCGAGTAAACAAATTTTCCTAATCTTTCTGTTCAAGCGCCATCTAC”, which binding signal is on record?
A: 3.56 RPM ratio (pull-down/input)

Q: How did the binding signal turn out when “GATGATTGTTCTCCCAGCTGATGAATTGTCTTGCTCGAGTAAACAAATTTTCCTAATCTTTCTGTTCAAGCGCCATCTAC” was run?
A: 0.461 RPM ratio (pull-down/input)

Q: With “GATGATTGTTCTCCCAGCTGATGAATTCGAGACATCGAGTAAACAAATTTTCCTAATCTTTCTGTTCAAGCGCCATCTAC” as the sequence, how does the binding signal read?
A: 0.446 RPM ratio (pull-down/input)

Q: Which binding signal does the source give for “GATGATTGTTCTCCCAGCTGATGAATTTAGGGCTTCGAGTAAACAAATTTTCCTAATCTTTCTGTTCAAGCGCCATCTAC” here?
A: 0.514 RPM ratio (pull-down/input)

Q: Which binding signal does the source give for “GATGATTGTTCTCCCAGCTGATGAATTGTGCGTCTCGAGTAAACAAATTTTCCTAATCTTTCTGTTCAAGCGCCATCTAC” here?
A: 6.12 RPM ratio (pull-down/input)

Q: Which binding signal does the source give for “GATGATTGTTCTCCCAGCTGATGAATTTCTTTTGTCGAGTAAACAAATTTTCCTAATCTTTCTGTTCAAGCGCCATCTAC” here?
A: 1.65 RPM ratio (pull-down/input)

Q: “GATGATTGTTCTCCCAGCTGATGAATTTTGGCCTTCGAGTAAACAAATTTTCCTAATCTTTCTGTTCAAGCGCCATCTAC” was tested. Which binding signal did it give?
A: 2.06 RPM ratio (pull-down/input)

Q: For “GATGATTGTTCTCCCAGCTGATGAATTCGTTTGTTCGAGTAAACAAATTTTCCTAATCTTTCTGTTCAAGCGCCATCTAC”, which binding signal is on record?
A: 5.83 RPM ratio (pull-down/input)

Q: How did the binding signal turn out when “GATGATTGTTCTCCCAGCTGATGAATTGGCCACGTCGAGTAAACAAATTTTCCTAATCTTTCTGTTCAAGCGCCATCTAC” was run?
A: 0.526 RPM ratio (pull-down/input)

Q: “GATGATTGTTCTCCCAGCTGATGAATTAGTTTGCTCGAGTAAACAAATTTTCCTAATCTTTCTGTTCAAGCGCCATCTAC” was tested. Which binding signal did it give?
A: 5.59 RPM ratio (pull-down/input)

Q: “GATGATTGTTCTCCCAGCTGATGAATTGTGGTACTCGAGTAAACAAATTTTCCTAATCTTTCTGTTCAAGCGCCATCTAC” was tested. Which binding signal did it give?
A: 1.06 RPM ratio (pull-down/input)

Q: For “GATGATTGTTCTCCCAGCTGATGAATTGTAGTAATCGAGTAAACAAATTTTCCTAATCTTTCTGTTCAAGCGCCATCTAC”, which binding signal is on record?
A: 1.03 RPM ratio (pull-down/input)

Q: For “GATGATTGTTCTCCCAGCTGATGAATTGGGTTAGTCGAGTAAACAAATTTTCCTAATCTTTCTGTTCAAGCGCCATCTAC”, which binding signal is on record?
A: 0.756 RPM ratio (pull-down/input)

Q: With “GATGATTGTTCTCCCAGCTGATGAATTGCGGACATCGAGTAAACAAATTTTCCTAATCTTTCTGTTCAAGCGCCATCTAC” as the sequence, how does the binding signal read?
A: 0.781 RPM ratio (pull-down/input)

Q: How did the binding signal turn out when “GATGATTGTTCTCCCAGCTGATGAATTGTGTTCTTCGAGTAAACAAATTTTCCTAATCTTTCTGTTCAAGCGCCATCTAC” was run?
A: 2.39 RPM ratio (pull-down/input)

Q: “GATGATTGTTCTCCCAGCTGATGAATTGTGCATTTCGAGTAAACAAATTTTCCTAATCTTTCTGTTCAAGCGCCATCTAC” was tested. Which binding signal did it give?
A: 7.44 RPM ratio (pull-down/input)
